In the library only some 1.4% were active in any assay of this set; here they are far more common.
PfHsp40 yeast – rescue of yeast from PfHsp40 toxicity, primary screen, S. cerevisiae, ATP luminescence; growth rescue, % at 12.5 µM; hit rate 0.68% among 340,000; AID 504582, 2011; S. cerevisiae expressing PfHsp40, growth rescue; in the data active means growth rescue above about 28%, passing the limit was not always enough; inconclusive means no clear call, values can overlap the other calls;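 further: yeast W303a lacking pdr1 and pdr3 grown in galactose medium; growth measured after three days at 30 °C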
BJeLR lethal – MLPCN primary cell-based screen for lethality selective to Ras in HRASV12 cells; AID 1554, 2009; hit rate 0.17% among 300,000; inhibition, % (no concentration beside the values); BJeLR (HRASV12) viability, CellTiter-Glo ATP luminescence, 48 h; in the data active means inhibition above about 50%; inconclusive means no clear call, values can overlap the other calls
Y pestis TopoI – Yersinia pestis topoisomerase I inhibitors, primary screen, biochemical, cleavage product accumulation, plate reader, single point; hit rate 0.064% among 360,000; Y. pestis Topo-I cleavage product accumulation; activity, % at 10 µM; in the data active means activity above about 50%, passing the limit was not always enough; inconclusive means no clear call, values can overlap the other calls
PrP 5UTR inh – inhibition of PrP 5' UTR reporter expression. cell-based PrP 5' UTR mRNA reporter, plate reader. inhibition, % (concentration not given with the values). hit rate 0.35% among 340,000; in the data active means inhibition above about 52%; further: 0 = median of the neutral control wells
ugtP null kill – growth inhibition of ugtP-null S. aureus, primary screen, RN4220 ugtP deletion, OD600 | 16 h | growth inhibition, % (no concentration beside the values) | hit rate 0.54% among 330,000 | AID 1259309, 2017; in the data active means growth inhibition above about 68%;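 further: plate controls were untreated wells for no effect and antibiotic for full effect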
Sa RN4220 lethal – growth inhibition of S. aureus RN4220, primary screen, OD600; inhibition, % (no concentration beside the values); 16 h; AID 1259311, 2017; hit rate 0.33% among 330,000; in the data active means inhibition above about 85%;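 further: plate controls were untreated cells for no effect and reference antibiotic for full effect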
PrP 5UTR single – prion 5' UTR mRNA inhibition, cherry-pick retest | shares compounds with PrP 5UTR inh | cell-based prion protein 5' UTR reporter, plate reader | inhibition, % at 2.5 µM | AID 504592, 2011 | hit rate 48% among 1,100; in the data active means inhibition above about 54%; inconclusive means no clear call, values can overlap the other calls
The depositor's hits bear a star; ? = inconclusive; nt = no result given.

SMILES | PfHsp40 yeast | BJeLR lethal | Y pestis TopoI | PrP 5UTR inh | ugtP null kill | Sa RN4220 lethal | PrP 5UTR single
Cc1nc2ccccn2c1C(=O)NC1CCCc2ccccc21 (stereo not drawn) | -2.3 | 9.9 | 8.9 | 60.2* | 11.5 | 8.2 | ?
Cc1ccc(NC(=O)c2nc[nH]c2C(=O)NCCN(CCNC(=O)c2[nH]cnc2C(=O)Nc2ccc(C)cc2)CCNC(=O)c2[nH]cnc2C(=O)Nc2ccc(C)cc2)cc1 | -0.3 | nt | 6.1 | -11.7 | 0.0 | -4.1 | nt
CCOC(=O)C1C(OC(=O)c2ccccc2)CC2CCC1N2C (stereo not drawn) | -0.6 | nt | -6.1 | 69.6* | nt | nt | 1.3
COc1ccc(-c2ccc(C)cc2)cc1C1C2C=CCC[C@@]2(C)C(=O)N1Cc1ccccc1 (stereo partly drawn) | nt | nt | nt | nt | 2.8 | -5.0 | nt
CCn1cc(C(=O)O)c(=O)c2cc(F)c(N3CCN(C(=S)NC(=O)c4ccc(Br)cc4)CC3)cc21 | 0.7 | 2.4 | 17.4 | -23.9 | nt | nt | nt
O=C(OCC(F)(F)F)c1cccc(COc2ccc3ccccc3c2)c1 | 1.8 | -5.6 | 10.4 | 62.9* | 23.9 | 4.2 | 66.0*
C=C1C(=O)OC2CC(C)C3C4OC4C(=O)[C@@]3(C)C(O)C12 (stereo partly drawn) | nt | nt | nt | nt | 8.6 | 17.3 | nt
Cc1cc(Cl)ccc1NC(=S)N1CCN(Cc2ccccc2)CC1 | -0.7 | -11.2 | 6.8 | 51.1* | -0.9 | 0.2 | 9.0
O=C(c1cnn2ccccc12)N1CCCc2ccccc21 | 0.3 | -5.5 | -3.1 | 60.4* | 13.4 | 5.3 | 31.9
CC(=O)OC1CC(OC2C(O)CC(OC3C(O)CC(OC4CCC5(C)C(CCC6C5CCC5(C)C(C7=CC(=O)OC7)CCC65O)C4)OC3C)OC2C)OC(C)C1OC1OC(CO)C(O)C(O)C1O (stereo not drawn) | -0.2 | nt | 18.9 | 96.2* | nt | nt | 89.5*
C[C@]12CCC(=O)C[C@@H]1CC[C@@H]1[C@@H]2CC[C@]2(C)C=CC[C@@H]12 | 0.2 | -14.0 | 2.3 | 66.5* | nt | nt | 9.1
Clc1ccc(-n2ncc3c(N4CCCCCC4)ncnc32)cc1 | -0.3 | 22.0 | -6.2 | 79.4* | -7.0 | -2.8 | 69.8*
Nc1ccc(-c2ncc(-c3ccccc3)o2)cc1 | 0.2 | -0.8 | -3.9 | 76.2* | -1.0 | 5.9 | 64.2*
CCOC(=O)COc1cccc2c(=O)n(CC(=O)NCc3ccc(F)cc3)ccc12 | -0.2 | 22.2 | -1.8 | 60.4* | -3.1 | -0.9 | 84.1*
Cc1cc(=O)n(-c2ccc(C(=O)O)cc2)[nH]1 | 2.2 | 1.3 | 0.8 | -10.9 | -3.2 | 7.8 | nt
COc1ccc(OC)c(-c2nnc3n2N=C(c2ccc(OC)c(OCC4CC4)c2)CS3)c1 | 1.1 | nt | 16.9 | 67.3* | -7.2 | 12.9 | 93.1*
Cc1c(C(=O)NN)[nH]c2ccc([N+](=O)[O-])cc12 | nt | 2.5 | -5.2 | nt | -5.0 | -5.6 | nt
COc1ccccc1NC(=O)c1oc2ccccc2c1NC(=O)c1cc(OC)c(OC)c(OC)c1 | -1.1 | 21.4 | -5.7 | 56.4* | -8.4 | 4.8 | 84.4*
COc1ccc(NC(=S)NCc2cccs2)cc1 | 0.1 | -1.9 | 1.5 | 75.3* | 3.0 | 2.4 | -12.0
CCC=CC(=O)N1CC2(CC(c3cccc(NC(=O)COc4ccc(Cl)cc4)c3)=NO2)CC1C(N)=O (stereo not drawn) | nt | nt | nt | nt | 4.2 | 5.9 | nt
COc1ccc(-n2ncc3c(N4CCCCC4)ncnc32)cc1 | -1.8 | 21.1 | 27.4 | 86.0* | -4.1 | 10.7 | 78.5*
CC=C(C)C(=O)NCCN1C2=NCC(C)N2CC1Cc1ccc(OC)cc1 (stereo not drawn) | nt | nt | nt | nt | 3.9 | 4.0 | nt
CCC(C)C1CNC(=S)N1CCc1cccc2ccccc12 (stereo not drawn) | nt | nt | nt | nt | -0.4 | 3.3 | nt
Cc1ccnc(NC(=O)c2cc3ccccc3o2)c1 | -1.1 | 19.5 | 3.6 | 58.3* | 4.9 | 0.5 | ?
O=c1c2ccccc2nc2c3ccccc3cnn12 | 1.8 | -2.4 | 6.7 | -69.1 | 2.9 | 1.1 | nt
SMILES | PfHsp40 yeast | BJeLR lethal | Y pestis TopoI | PrP 5UTR inh | ugtP null kill | Sa RN4220 lethal | PrP 5UTR single
Cc1ccc(C(=O)N2C3C=CC(C3)C2(C(F)(F)F)C(F)(F)F)cc1 (stereo not drawn) | 5.7 | -1.9 | -3.4 | 85.9* | -4.2 | 6.3 | -12.4
CCOc1ccc(NC(=O)Nc2cccc(C(=O)O)c2)cc1 | -2.5 | 30.9 | 1.0 | 88.0* | nt | nt | 91.0*
CC(=O)OC(C)(C)/C=C/C(=O)C(C)(O)C1C(O)CC2(C)C3CC=C4C(CC(O)C(=O)C4(C)C)C3(C)C(=O)CC12C (stereo not drawn) | -0.7 | nt | 23.6 | 80.5* | nt | nt | 90.4*
O=c1cc(-c2ccc(Cl)cc2)oc(=O)[nH]1 | 0.4 | 3.5 | 3.0 | -18.4 | -0.9 | 5.0 | nt
CC(=O)N1C(C)C=C[C@]1(Cc1ccccc1)C(=O)O (stereo partly drawn) | nt | nt | nt | nt | -0.3 | 2.5 | nt
COc1ccc([C@@]23Oc4cc(OC)cc(OC)c4[C@]2(O)[C@H](O)[C@H](C(=O)N(C)C)[C@H]3c2ccccc2)cc1 | -1.7 | nt | 3.3 | 78.5* | nt | nt | 85.2*
Cc1cccc(OCC(=O)Nc2cc(NC(=O)COc3cccc(C)c3C)cc(C(=O)O)c2)c1C | -0.4 | -0.3 | 21.9 | -13.1 | -5.4 | 1.5 | nt
O=[N+]([O-])c1ccc(O)c(/C=N/Nc2ccccc2Cl)c1 | 0.9 | 1.5 | -0.5 | -21.0 | nt | nt | nt
CN(C)c1ccc(CCc2ccc(N)cc2)cc1 | -0.6 | -5.9 | -2.9 | 57.2* | -4.2 | 4.1 | 53.3*
CC(=O)OC(C)(C)/C=C/C(=O)C(C)(O)C1[C@H](O)C[C@@]2(C)C3CC=C4C(CC[C@@H](O)C4(C)C)[C@]3(CO)C(=O)C[C@]12C (stereo partly drawn) | -1.4 | 26.0 | 0.6 | 80.7* | 14.0 | 3.1 | 90.0*
COc1ccc(NC(=O)COc2ccc(/C=C/c3cc[n+](C)cc3)cc2OC)cc1 | -0.5 | -4.2 | -4.8 | -25.7 | 2.8 | 1.2 | nt
CCN(CC)c1ccc(C(=C2C=CC(=[N+](CC)CC)C=C2)c2ccccc2)cc1 | -1.3 | nt | -8.5 | 56.0* | nt | nt | 87.8*
O=c1c(Cl)c(N2CCCCC2)cnn1-c1nc2ccccc2[nH]1 | -0.7 | 24.8 | 4.1 | 74.8* | 0.0 | 3.3 | 69.2*
COc1cccc(-c2sc3ccccc3c2-c2ccc(OCCN3CCCC3)cc2)c1 | ? | nt | -18.1 | -31.4 | nt | nt | nt
CCOC(=O)C1=C(O)C(=Cc2ccc(CNC(=O)C(=O)Nc3ccccc3)o2)N=C1C | nt | nt | nt | nt | -11.8 | 4.2 | nt
